Measurements reported in PubChem BioAssay AID1159580 (chemical genetic matrix, 2015).
Hit rate of the full screen: of about 5,500 compounds, about 2,000 (36%) were called active. Roughly 18% stayed inconclusive and do not appear here. No stated cut-off is given here; in the data, active means normalized growth mostly below about 0.91 (no sharp cut-off); inconclusive means no clear call, values can overlap the other calls; inactive means mostly above about 0.92. The list shows a part of the results.

Assay: chemical genetic growth profiling, strain panel (AID 1159580);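 further: tested at 20 µM; growth read once vehicle control cultures reached saturation at 30 °C; 1 = growth at the plate median or of vehicle wells; lower values mean less growth of the strain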
Conditions: growth OD
[1] = S. cerevisiae deletion strains, locus YDR150W, strain NUM1, hits give low values
[2] = S. cerevisiae deletion strains, locus YMR263W, strain SAP30, hits give low values
[3] = S. cerevisiae deletion strains, locus YPL055C, strain LGE1, hits give low values
[4] = S. cerevisiae deletion strains, locus YPL241C, strain CIN2, hits give low values

Measured: normalized growth

NCC(O)C1CCCCCCC1 (configuration not stated)
inactive: S. cerevisiae deletion strains, locus YAL040C, strain CLN3, hits give low values 1.01 | S. cerevisiae deletion strains, locus YCL061C, strain MRC1 (second series), hits give low values 1.01 | [1] 0.995 | S. cerevisiae deletion strains, locus YDR363W, strain ESC2, hits give low values 0.994 | S. cerevisiae deletion strains, locus YER002W, strain NOP16, hits give low values 0.999 | [2] 0.999 | S. cerevisiae deletion strains, locus YNL175C, strain NOP13, hits give low values 1.01 | S. cerevisiae deletion strains, locus YNL197C, strain WHI3, hits give low values 1.01 | S. cerevisiae deletion strains, locus YNL224C, strain SQS1, hits give low values 1 | S. cerevisiae deletion strains, locus YOR083W, strain WHI5 (second series), hits give low values 1.04 | [3] 0.992 | [4] 1

COc1ccc(CN2C(=O)CSC2c2ccccn2)cc1 (configuration not stated)
inactive: S. cerevisiae deletion strains, locus YAL013W, strain DEP1, hits give low values 1.01 | S. cerevisiae deletion strains, locus YBR229C, strain ROT2, hits give low values 0.995 | S. cerevisiae deletion strains, locus YCL061C, strain MRC1, hits give low values 0.977 | S. cerevisiae deletion strains, locus YDL101C, strain DUN1, hits give low values 1.01 | S. cerevisiae deletion strains, locus YDL134C, strain PPH21, hits give low values 1 | [1] 1.01 | S. cerevisiae deletion strains, locus YEL061C, strain CIN8, hits give low values 1.01 | S. cerevisiae deletion strains, locus YGR078C, strain PAC10, hits give low values 1.01 | S. cerevisiae deletion strains, locus YHR030C, strain SLT2, hits give low values 0.998 | S. cerevisiae deletion strains, locus YHR087W, strain rtc3, hits give low values 1.01 | S. cerevisiae deletion strains, locus YJL187C, strain SWE1, hits give low values 0.989 | S. cerevisiae deletion strains, locus YJR043C, strain POL32, hits give low values 0.995 | S. cerevisiae deletion strains, locus YJR075W, strain HOC1, hits give low values 1.01 | S. cerevisiae deletion strains, locus YKL190W, strain CNB1, hits give low values 1 | S. cerevisiae deletion strains, locus YLR039C, strain RIC1, hits give low values 0.97 | S. cerevisiae deletion strains, locus YLR058C, strain SHM2 (second series), hits give low values 0.991 | S. cerevisiae deletion strains, locus YLR085C, strain ARP6, hits give low values 0.971 | S. cerevisiae deletion strains, locus YLR262C, strain YPT6, hits give low values 0.953 | S. cerevisiae deletion strains, locus YML094W, strain GIM5, hits give low values 1.02 | S. cerevisiae deletion strains, locus YMR219W, strain ESC1, hits give low values 0.993 | [2] 0.993 | S. cerevisiae deletion strains, locus YNL153C, strain GIM3, hits give low values 0.999 | S. cerevisiae deletion strains, locus YNL298W, strain CLA4 (second series), hits give low values 0.994 | S. cerevisiae deletion strains, locus YNL322C, strain KRE1, hits give low values 1 | S. cerevisiae deletion strains, locus YNR030W, strain Alg12, hits give low values 1 | S. cerevisiae deletion strains, locus YOL006C, strain TOP1, hits give low values 0.988 | [3] 1 | [4] 1.07 | S. cerevisiae deletion strains, locus YPR135W, strain CTF4, hits give low values 0.985 | S. cerevisiae strains, strain wild type, hits give low values 1
